CHRM1 PAM: human M1 muscarinic receptor positive allosteric modulators, primary screen, CHO-K1 cells, Fluo-8 calcium fluorescence, 1536-well. Muscarinic acetylcholine receptor M1 (Homo sapiens), P11229. CHO-K1 hM1, ACh EC20; 0% = ACh EC20, 100% = maximal ACh. activation, % at 3 µM. hit rate 0.088% among 360,000; in the data active = activation above about 19%, passing the limit was not always enough
Target sequence (P11229 whole entry, looked up): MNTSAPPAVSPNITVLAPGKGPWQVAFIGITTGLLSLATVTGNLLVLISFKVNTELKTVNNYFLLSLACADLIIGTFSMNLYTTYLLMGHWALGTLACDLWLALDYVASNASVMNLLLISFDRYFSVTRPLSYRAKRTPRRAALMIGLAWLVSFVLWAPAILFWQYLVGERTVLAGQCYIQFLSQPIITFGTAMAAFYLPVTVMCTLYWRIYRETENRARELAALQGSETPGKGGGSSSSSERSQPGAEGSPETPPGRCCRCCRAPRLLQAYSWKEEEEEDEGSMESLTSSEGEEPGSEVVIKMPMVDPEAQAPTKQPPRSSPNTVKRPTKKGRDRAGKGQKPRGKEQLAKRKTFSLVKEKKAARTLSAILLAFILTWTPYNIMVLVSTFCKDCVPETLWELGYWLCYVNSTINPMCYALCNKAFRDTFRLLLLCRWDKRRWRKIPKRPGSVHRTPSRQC
M1 ag: human M1 muscarinic receptor agonists, primary screen, Fluo-8 calcium fluorescence, CHO-K1 cells, HTS. activation, % at 3 µM. hit rate 0.33% among 360,000. CHO-K1 hM1, agonist mode; 0% DMSO, 100% acetylcholine EC100. Muscarinic acetylcholine receptor M1 (Homo sapiens), P11229;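 active = activation above the run's mean compound activation plus 3 SD, cut at about 16% in these data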;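 also: peak over basal fluorescence ratio within a 140 s kinetic read after compound addition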
M1 ag parental: counter-screen for M1 agonists: effect in parental CHO-K1 cells. Fluo-8 calcium fluorescence; scaled to maximal ATP response, vehicle zero. AID 602248, 2012. activation, % at 3 µM. hit rate 0.48% among 360,000; in the data active = activation above about 15%;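 also: untransfected CHO-K1 host cells lacking M1 receptor as counterscreen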
M1 PAM parental: nonselective calcium activators in parental CHO-K1 cells, primary screen, counter-screen for M1 PAM project, cell-based, Fluo-8 calcium fluorescence, full deck, 1536-well; ATP EC20; 0% at ATP EC20, 100% at ATP max; activation, % at 3 µM; hit rate 0.02% among 360,000;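 active = activation above the run cutoff, the mean activation of all test compounds plus 3 SD, cut at about 40% in these data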;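 also: peak over basal fluorescence ratio in a 140 s read after ATP addition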
CHO-K1 Ca antag: counter-screen for M1 antagonists: effect in parental CHO-K1 cells; ATP-induced calcium, Fluo-8 fluorescence; inhibition, % at 3 µM; hit rate 0.6% among 360,000; AID 602250;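 active = inhibition above a per-plate cutoff, the plate's mean sample inhibition plus 3 SD, cut at about 24% in these data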
CHRM1 antagonist: human M1 muscarinic receptor antagonists, primary screen, CHO-K1 cells, Fluo-8 calcium fluorescence, 1536-well. hit rate 1.3% among 360,000. CHO-K1 hM1, ACh EC80 antagonist. AID 588852, 2011. Muscarinic acetylcholine receptor M1 (Homo sapiens), P11229. inhibition, % at 3 µM;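 active = percent inhibition above its own plate's cutoff, namely the mean of that plate's compound wells plus 3 SD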;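 also: peak over basal fluorescence ratio during 140 s after agonist addition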
Numbers stand for hits; – = inactive. Shown are actives, neighbours in structure and some others; about 2.3% of the full set was active somewhere.

SMILES	CHRM1 PAM	M1 ag	M1 ag parental	M1 PAM parental	CHO-K1 Ca antag	CHRM1 antagonist
CSCCC(NC(=O)c1ccco1)C(=O)NCC1CCCO1 (stereo unspecified)	–	–	–	–	–	–
COC(=O)Cc1ccc(OC(=O)CCS(=O)(=O)c2ccc(C)cc2)cc1	–	–	–	–	–	–
CCCc1cc(N2CCCC(C(=O)NCc3ccc4c(c3)OCO4)C2)n2ncnc2n1 (stereo unspecified)	28	–	–	–	–	–
Cc1cccc(C)c1NC(=O)CN(C)C(C)C(=O)Nc1ccccc1-c1ccccc1 (stereo unspecified)	–	–	–	–	–	–
CN(CC(=O)N1CCCc2c1c(=O)oc1ccc(O)cc21)Cc1ccccc1	–	–	–	–	–	24.4
O=C(O)C(=Cc1ccc([N+](=O)[O-])cc1)c1cccc(Cl)c1	–	–	–	–	–	–
OC(C#CCN1CCCCC1)(c1ccccc1)c1ccccc1	–	–	–	–	–	100
CCOC(=O)CC(NC(=O)c1ccc(C)cc1)c1ccc(OC)cc1 (stereo unspecified)	–	–	–	–	–	–
CCn1c(C)c(C(C)=O)c(N2CCN(c3ccccc3)CC2)nc1=S	–	–	–	–	–	–
NC(CC(=O)NC(c1ccccc1)(c1ccccc1)c1ccccc1)C(=O)O (stereo unspecified)	–	–	–	–	–	–
COc1ccc(S(=O)(=O)N2CCN(C3CCN(Cc4ccccc4)CC3)CC2)cc1	–	–	–	–	–	52.7
CCCCc1ccc(NC(=O)CSC2=NN3CCCC(=O)N=C3S2)cc1	–	–	–	–	–	–
CCN(CC)CCOc1ccccc1C(C)=O	–	–	–	–	–	39.6
COCCCNc1ncnc2sc3c(c12)CCC(C)C3 (stereo unspecified)	–	–	–	–	29.7	–
CCc1c(C#N)c(SCCC(=O)Nc2cccc(OC)c2)nc2c1C(=O)CC(C)(C)C2	–	–	–	–	–	–
O=C(Cn1cnc2sc3c(c2c1=O)CCCC3)NCC(=O)Nc1ccc(F)cc1F	–	–	–	–	–	–
O=C(O)c1ccc(S(=O)(=O)N(CCc2ccccc2)Cc2ccc(Cl)cc2)cc1	–	–	–	–	–	–
Cc1ccc(OCCC(=O)OCC(=O)c2c(N)n(CC(C)C)c(=O)n(C)c2=O)cc1	–	–	–	–	–	–
O=C(C[n+]1cc(-c2ccc(F)cc2)n2c1CCC2)N1c2ccccc2Sc2ccccc21	–	–	–	–	–	95.7
O=C(C1CCN(S(=O)(=O)c2ccccc2)CC1)N1CCC1	–	–	–	–	–	–
Cc1ccc2c(c1)nnn2C1CCN(S(C)(=O)=O)CC1	–	–	–	–	24	–
O=C(Nc1ccc(S(=O)(=O)N2CCc3ccccc3C2)cc1)C1CCCO1 (stereo unspecified)	–	–	–	–	–	–
CC(CCN1C(N(C)C)=NC[C@@H]1C)c1ccccc1 (stereo partly specified)	–	–	–	–	–	31
OCCCc1n[nH]c(=S)n1-c1ccccc1	–	–	–	–	–	–
COc1ccc(C(=O)N/C(=C/c2ccc(Cl)cc2)C(=O)Nc2ccc(C(=O)O)cc2)cc1	–	–	–	–	25	–
O=C(CN1CCCC1)N1c2ccccc2Sc2ccccc21	–	–	–	–	–	97.0
